Compound activity: PubChem, National Center for Advancing Translational Sciences (NCATS)
A selection: hits, their analogues and other compounds. The true share with any hit is near 5.6%.
VP16 counter: VP16 counterscreen qHTS for inhibitors of ROR gamma transcriptional activity | Drosophila S2 Gal4-VP16 UAS-luciferase, luminescence, 20 h | Potency, µM (doses to about 53.6 µM), inactives show at the highest dose activity, negative = inhibition, actives largely listed as inhibitors | hit rate 3.5% among 310,000 | AID 2546, 2010;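 also: Gal4-VP16 expression switched on by copper sulfate through the metallothionein promoter; potency is read from the fitted curve at half-maximal effect; nearly all actives have a fitted effect of over 50% in size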
CtBP-E1A inh: qHTS Assay for Inhibitors of the CtBP/E1A Interaction. CtBP / adenovirus E1A interaction (AlphaScreen). AlphaScreen GST-E1A/His-CtBP binding, 1536-well; stronger effect = lower value. activity change, % (concentration not given with the values). hit rate 0.49% among 340,000. AID 651724, 2012; in the data active = activity change below about -65%; inconclusive = mostly about -30% to -63%
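Protein mix (5X: 125 nM each GST-E1A, His-CtBP) was incubated with pinned compound 2 h at 37 deg C in dark, in 50 mM Tris pH 8.0 buffer with 300 mM NaCl. Glutathione donor and nickel acceptor beads followed; AlphaScreen signal read after 1 h.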
RORgamma inh: qHTS for inhibitors of ROR gamma transcriptional activity; AID 2551, 2010; Nuclear receptor ROR-gamma (Mus musculus), P51450; Potency, µM (titrated, usually from 53.6 µM), for the others: at the top dose activity change, negative = inhibition, hits mostly inhibitors; Drosophila S2 Gal4-RORgamma UAS-luciferase reporter, 20 h; hit rate 5.4% among 310,000; also: potency is read from the fitted curve at half-maximal effect; nearly all actives have a fitted effect of over 60% in size
Target sequence (P51450 whole entry, looked up, the tested form may be a part): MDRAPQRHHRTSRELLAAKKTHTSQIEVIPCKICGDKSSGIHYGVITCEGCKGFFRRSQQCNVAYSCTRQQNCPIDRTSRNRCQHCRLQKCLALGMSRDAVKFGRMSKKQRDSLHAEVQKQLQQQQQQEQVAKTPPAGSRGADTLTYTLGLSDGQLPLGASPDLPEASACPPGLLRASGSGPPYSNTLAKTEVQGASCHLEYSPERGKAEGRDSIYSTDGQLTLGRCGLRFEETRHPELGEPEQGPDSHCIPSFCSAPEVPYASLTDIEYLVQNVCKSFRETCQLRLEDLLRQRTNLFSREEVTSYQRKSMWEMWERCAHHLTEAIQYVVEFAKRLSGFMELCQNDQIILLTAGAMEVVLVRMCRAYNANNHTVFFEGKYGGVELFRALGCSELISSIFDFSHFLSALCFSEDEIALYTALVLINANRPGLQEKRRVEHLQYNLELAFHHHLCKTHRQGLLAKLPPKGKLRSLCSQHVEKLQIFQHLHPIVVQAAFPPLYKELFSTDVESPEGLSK
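Read-out: Photinus luciferase luminescence; inhibitors lower reporter signal. Insect Schneider cells with Gal4-ROR gamma fusion under metallothionein promoter, UAS reporter; 700 uM final copper sulfate induction, 20 hr, ambient temperature.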
Six1-Eya2 blk: qHTS Assay for Inhibitors of the Six1/Eya2 Interaction; AlphaScreen GST-Six1/His-Eya2 binding, biochemical; stronger effect = lower value; activity change, % (test concentration not listed); hit rate 0.56% among 360,000; in the data active = activity change below about -65%; inconclusive = mostly about -30% to -63%
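Six1/Eya2 binding was read as AlphaScreen signal after compounds were pinned into GST-Six1 plus His-tagged Eya2 (5X stock 250/500 nM) in pH 8.0 Tris/NaCl/TCEP buffer, beads added, then incubated 1 h, 37 C, dark.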
PKM2 activator: qHTS Assay for Activators of Human Muscle isoform 2 Pyruvate Kinase. Pyruvate kinase PKM (Homo sapiens), P14618. purified PKM2, Kinase-Glo ATP luminescence, activation; response scale: 0% is enzyme alone, no compound. Potency, µM (top dose mostly 57.5 µM), inactives show top-dose activation, actives largely listed as activators. hit rate 0.34% among 260,000. AID 1631, 2009; also: potency is read from the fitted curve at half-maximal effect; nearly all actives have a fitted effect of over 55% in size
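Purified hPK-M2 (>95% pure) converted ADP (0.1 mM final) to ATP with 0.5 mM PEP in 50 mM imidazole pH7.2, KCl, MgCl2, Tween 20, BSA; 1 h at room temperature. ATP detected by Kinase-Glo luminescence.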
Starred values were filed as active, the others as inactive; u = inconclusive; x = no result shown. Unless noted, calls follow the shape of the dose curve; as a rule, active = well fitted curve in the direction sought with a large enough effect; inconclusive = small, poorly fitted or top-dose-only effect, or another doubt; inactive = no such curve, though single readings can be large; an effect the other way counts as inactive or inconclusive. % is scaled to controls: 0 for no effect and ±100 for the full control effect.

SMILES | VP16 counter | CtBP-E1A inh | RORgamma inh | Six1-Eya2 blk | PKM2 activator
COc1cc(OC)cc(C(=O)Oc2ccc(/C=N/Nc3nc4ccccc4s3)cc2OC)c1 | -23% | -13 | 10µM* | -20 | 5%
S=c1[nH]cnc2scc(-c3ccc(Cl)cc3)c12 | 1µM* | 1 | 0.45µM* | 0 | 1%
COc1ccc(C(=O)NNC2CC(=O)N(Cc3ccc(Cl)cc3)C2=O)cc1OC (stereo unspecified) | 7.1µM* | -16 | u | -4 | 11%
COc1cccc([C@@H]2Oc3ccc(Br)cc3[C@H](O)[C@H]2O)c1 | -4% | x | -5% | x | x
CCC(=O)Nc1ccc(OCC2CCCO2)cc1 (stereo unspecified) | -11% | x | 17% | 9 | -1%
FC(F)(F)c1cccc(-c2nnc3ccc(C(F)(F)F)cn23)c1 | -4% | 2 | 10µM* | 5 | 5%
O=C(CCSc1ccccn1)c1ccccc1 | u | 3 | 20µM* | 8 | 5%
C/C(CC(=O)Nc1ccc(Cl)cc1Cl)=N\NC(=O)c1ccncc1 | 18µM* | x | u | -8 | -7%
C/C(=N\NC(=O)CSc1nc2ccccc2o1)c1ccc(O)cc1 | 3% | -11 | 11µM* | 0 | 2%
O=C(c1cc(COc2ccc3ncccc3c2)on1)N1CCC[C@H]1CO | 5µM* | 2 | u | -2 | 1%
CCCn1cc(CN2CCC(N3CCC(C(=O)N4CCOCC4)CC3)CC2)c(C)n1 | -17% | 3 | -38% | -5 | -1%
CCc1nnc(NC(=O)c2cc(-c3cccnc3)nc3ccccc23)s1 | 10% | x | -21% | -1 | x
COc1cc(NC(=O)COc2ccc(-n3ccnc3)cc2)cc(OC)c1 | 5% | -1 | 7% | 9 | 3%
CCCC(=O)Nc1ccccc1NC(=O)CCC | 3% | 5 | 0% | 9 | -3%
Cc1ccc(N=Nc2c(N)[nH]n3c(=O)cc(C)nc23)cc1 | -24% | u | 10µM* | u | -3%
CC1CCCC(C)N1C(=O)COC(=O)c1cncc(Br)c1 (stereo unspecified) | x | -11 | x | 3 | x
Cc1ccc2c(c1)c1c3n2CCN=C3CCC1 | u | -2 | 11µM* | -2 | 1%
Cc1cc2c(cc1S(=O)(=O)Nc1ccc(OC(F)(F)F)cc1)OCC(=O)N2 | 7% | -3 | 12% | -9 | x
COc1cc(CNn2cn[nH]c2=S)cc(Cl)c1OCc1ccccc1 | u | -10 | 3.5µM* | -1 | -1%
CCC(=O)c1ccc(N2CCN(C(=O)Cc3ccccc3)CC2)c(F)c1 | u | 1 | u | -3 | -8%
Clc1cccc(Cl)c1Cn1cnc2c(NCc3ccco3)ncnc21 | -8% | 2 | 1% | 3 | 1%
COc1ccc(-c2cc(NCc3ccccn3)n3ncnc3n2)cc1 | u | x | 2.8µM* | -10 | 18%
C(=C\c1nc(-c2cccnc2)no1)/c1ccccc1 | u | 1 | 4.5µM* | 2 | -1%
COc1cc([C@@H]2CC(=O)c3c(O)cc(O)cc3O2)ccc1O | 7% | x | 2% | x | x
CCOc1ccccc1NS(=O)(=O)c1ccc2c(c1)n(C)c(=O)c(=O)n2C | -5% | 2 | 21% | -8 | 25%
CCOC(=O)[C@]12CCCC=C1N(Cc1ccco1)C(=O)[C@H](CC(=O)NCCC(C)C)C2 | x | 4 | x | -3 | x
COC1OC2COC(c3ccccc3)OC2C2OC(c3ccccc3)OC12 (stereo unspecified) | x | 0 | x | 0 | x
